Screens as filed in PubChem.
CYP2C9 inhib: blocks human cytochrome P450 2C9; P11712; CYP2C9 Supersomes, luciferin-H conversion, luminescence; inhibition, % at 5 µM; 20% of 96,000 active; AID 777;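 active means blocking of liver enzyme CYP2C9 beyond about 50% at 5 µM, limit read from the data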
Target sequence (P11712 whole entry, looked up): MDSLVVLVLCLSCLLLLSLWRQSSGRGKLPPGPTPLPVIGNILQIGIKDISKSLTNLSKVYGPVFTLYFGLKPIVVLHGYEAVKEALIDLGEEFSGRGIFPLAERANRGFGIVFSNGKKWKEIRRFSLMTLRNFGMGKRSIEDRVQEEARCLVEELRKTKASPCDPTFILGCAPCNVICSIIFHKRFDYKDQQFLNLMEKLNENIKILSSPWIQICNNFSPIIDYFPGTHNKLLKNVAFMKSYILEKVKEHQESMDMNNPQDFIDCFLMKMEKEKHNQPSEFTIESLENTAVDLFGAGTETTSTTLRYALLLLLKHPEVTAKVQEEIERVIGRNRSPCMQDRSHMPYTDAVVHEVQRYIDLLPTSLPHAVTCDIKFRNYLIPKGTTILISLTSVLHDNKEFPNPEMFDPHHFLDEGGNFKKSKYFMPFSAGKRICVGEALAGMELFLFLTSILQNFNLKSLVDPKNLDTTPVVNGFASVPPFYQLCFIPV
CYP2C19 inh: blocks human cytochrome P450 2C19 | P33261 | CYP2C19 Supersomes, luciferin-H EGE luminescence, 30 min | inhibition, % at 5 µM | 21% of 96,000 active | AID 778;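 active means CYP2C19 inhibition above a set limit at 5 µM in the primary screen, cut at about 50% in these data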;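 further: plate controls were negative control wells for no effect and 2.5 mM tranylcypromine positive control for full effect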
sEH inhibitor: soluble epoxide hydrolase (human) inhibition | recombinant human sEH enzymatic activity assay | P34913 | 0.34% of 91,000 active | inhibition, % at 2 µM | AID 707; in the data active means inhibition above about 80%
CYP2C9 activ: activators of human CYP2C9 | P11712 | recombinant CYP2C9, luciferin-H conversion, luminescence; hits give high values; factor 1 = untreated enzyme, 0 = blocked | activation factor at 5 µM | 1.4% of 96,000 active;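 active means activation factor of 2 or more for CYP2C9 at a 5 µM dose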;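 further: 0 = sulfaphenazole-blocked wells and 1 = vehicle-only wells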
CYP2C19 act: increases human CYP2C19 enzyme activity. P33261. recombinant CYP2C19, luciferin-H EGE luminescence; hits give high values; 0 = fully inhibited enzyme, 1 = untreated enzyme. activation factor at 5 µM. 96,000 tested, under 10 active;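 active means activation factor of at least 2 at 5 µM in the primary screen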;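 further: 0 = wells with 2.5 mM tranylcypromine and 1 = vehicle-only wells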
sEH act: activators of human soluble epoxide hydrolase; 0.04% of 91,000 active; activation, % at 2 µM; P34913; AID 717; purified human sEH enzymatic activity, activator screen; in the data active means activation above about 37%
* = called active by the depositor; . = not tested or not shown. The list is not random: actives were taken first. Their share in the collection is about 27%.

SMILES | CYP2C9 inhib | CYP2C19 inh | sEH inhibitor | CYP2C9 activ | CYP2C19 act | sEH act
Cc1ccc(Nc2nc(C(=O)NCCCN3CCOCC3)cs2)cc1 | 26 | 28 | -11 | 0.7 | 0.7 | 13
Cn1c(SCC(=O)N2CCN(S(=O)(=O)c3ccccc3)CC2)nc2ccccc21 | -48 | 30 | . | 1.5 | 0.7 | .
Cc1ccc(S(=O)(=O)/N=C(\CSC(N)=O)Nc2ccccc2)cc1 | -87 | 21 | -6 | 1.9 | 0.8 | 7
C=CCn1c(SCc2c(C)noc2C)nc2ccccc2c1=O | 97* | 95* | -15 | 0 | 0 | 14
FC(F)(F)c1ccc(Oc2ccc3c(C(F)(F)F)cc(C(F)(F)F)nc3n2)cc1 | 2 | -4 | 6 | 1 | 1 | -8
CC(=O)c1c(NCCc2ccccc2)cc(C)oc1=O | 33 | 57* | -2 | 0.7 | 0.4 | 5
CCOc1ccccc1N(CC(=O)OC)S(C)(=O)=O | 8 | 28 | -14 | 0.9 | 0.7 | 12
Cc1cc(C(=O)OCC(=O)NC(=O)NC(C)(C)C)c(C)o1 | 6 | 31 | 4 | 0.9 | 0.7 | -3
OCCCc1nc2ccccc2n1CCOc1ccccc1 | 42 | 84* | -1 | 0.6 | 0.2 | 2
COc1ccc2oc(=O)c(C(=O)n3ccc(C)n3)cc2c1 | 5 | 5 | -9 | 0.9 | 0.9 | 6
CCOC(=O)c1ccc(COC(=O)CNC(=O)CNC(=O)c2ccc(OC)cc2)o1 | 46 | 31 | 2 | 0.5 | 0.7 | 0
O=C(CSCC(=O)NCc1ccco1)NCc1ccco1 | 2 | 4 | 2 | 1 | 1 | -2
Cc1noc(C)c1CSc1nc2ccccc2c(=O)n1-c1ccccc1 | 84* | 37 | -3 | 0.2 | 0.6 | 4
Cc1ccc(O)c(-c2cc(C(F)(F)C(F)F)[nH]n2)c1 | 83* | 84* | -9 | 0.2 | 0.2 | 10
COC(=O)c1ccc(NC(=O)c2ccccc2N(C)S(C)(=O)=O)cc1 | 38 | 62* | 3 | 0.6 | 0.4 | 1
COc1ccc(S(=O)(=O)N2CN(Cc3ccco3)c3nc4ccccc4nc32)cc1 | 54* | 70* | -3 | 0.5 | 0.3 | 4
COC(=O)CCC(=O)Nc1ccc(Br)cc1 | 38 | 65* | 4 | 0.6 | 0.3 | -7
O=C1CC2C(CC(OC(=O)c3ccc(-c4ccccc4)cc3)C2CO)O1 (stereo not given) | 72* | 48 | 3 | 0.3 | 0.5 | 0
COc1ccccc1NC(=O)CSc1nnc(-c2ccco2)n1Cc1ccco1 | 77* | 83* | 2 | 0.2 | 0.2 | 0
Cc1ccc(Cl)cc1N1CCN(C(=O)C2CCN(S(=O)(=O)c3c(C)nn(C)c3C)CC2)CC1 | -76 | 35 | 8 | 1.8 | 0.6 | -6
CCC(C)NC(=O)CC(NS(=O)(=O)c1ccc(Cl)cc1)c1ccco1 (stereo not given) | 20 | 75* | 4 | 0.8 | 0.3 | -4
Cc1ccccc1Cn1c2ccccc2c2cnn(CC(=O)N3CCN(c4ccccc4)CC3)c(=O)c21 | 37 | 62* | . | 0.6 | 0.4 | .
CC(C)c1nc(SCc2c(F)cccc2Cl)c2c(=O)n(C)c(=O)n(C)c2n1 | 67* | 1 | . | 0.3 | 1 | .
COCCCNC(=O)c1ccc2c(=O)n(Cc3ccc4c(c3)OCO4)c(=S)[nH]c2c1 | 13 | -1 | 57 | 0.9 | 1 | -56
O=C(Nc1cccnc1)c1cc(-c2ccc3c(c2)OCO3)on1 | 3 | 3 | . | 1 | 1 | .
SMILES | CYP2C9 inhib | CYP2C19 inh | sEH inhibitor | CYP2C9 activ | CYP2C19 act | sEH act
CCCCCCn1c(NCC)nc2c1c(=O)n(C)c(=O)n2C | -175 | 16 | 0 | 2.8* | 0.8 | -2
COc1ccccc1Nc1nc(-c2sc(NC(=O)CC(C)C)nc2C)cs1 | 54* | 15 | 22 | 0.5 | 0.8 | -21
O=C(NC1CCCC1)C1CC1c1ccccc1 (stereo not given) | 63* | 73* | -6 | 0.4 | 0.3 | 5
CCn1c(SCC(=O)Nc2cc(C)on2)nnc1-c1ccncc1 | 18 | 73* | 7 | 0.8 | 0.3 | -7
COc1ccc(OC)c(NC2c3ncccc3C(=O)N2Cc2ccco2)c1 (stereo not given) | 27 | 29 | -8 | 0.7 | 0.7 | 8
O=C(O)C(Cc1cc2ccccc2[nH]1)N1C(=O)C2CC=C(Cl)CC2C1=O (stereo not given) | . | . | 4 | . | . | -4
CCOC(=O)N1CCC(N2Cc3cccc(C(=O)NCC4CCN(CC(C)C)C4)c3C2=O)CC1 (stereo not given) | 96* | 86* | -6 | 0 | 0.1 | 4
CC1CCc2nc(NC(=O)Cc3cccs3)sc2C1 (stereo not given) | 20 | 11 | 10 | 0.8 | 0.9 | -8
CCc1ccc(C(=O)N2CCN(c3ccc(F)cc3)CC2)s1 | 48 | 87* | 1 | 0.5 | 0.1 | -1
COc1cccc(OC)c1-c1nn2c(-c3ccco3)nnc2s1 | 68* | 89* | . | 0.3 | 0.1 | .
CCOc1ccccc1C(=O)N1CCN(c2cccc(Cl)c2)CC1 | 70* | 67* | -6 | 0.3 | 0.3 | 10
CCCCc1cc(=O)oc2cc(C)cc(OCC(=O)O)c12 | 8 | -24 | . | 0.9 | 1.2 | .
CSc1nc(Oc2ccc3ccccc3c2)c2sccc2n1 | 87* | 20 | -8 | 0.1 | 0.8 | 10
Cc1cc(C(=O)CSc2nnc(N)s2)c(C)n1CCc1ccc(F)cc1 | 88* | 96* | 1 | 0.1 | 0 | -1
O=C(NCc1ccc(F)cc1)C(Cc1ccccc1)NS(=O)(=O)c1cccs1 (stereo not given) | 50* | 89* | 8 | 0.5 | 0.1 | -7
O=C(CSc1ncn[nH]1)Nc1nc(-c2ccccc2)ns1 | 79* | 78* | -2 | 0.2 | 0.2 | 5
Cc1ccc2oc(-c3cccc(NC(=O)c4ccc(Br)o4)c3C)nc2c1 | 27 | 14 | 12 | 0.7 | 0.9 | -10
O=C(CNC(=O)c1ccccc1C(=O)O)c1ccccc1 | 22 | 12 | 6 | 0.8 | 0.9 | -7
O=c1nc(N2CCCCC2)nc(Nc2ccccc2)[nH]1 | 15 | 15 | -15 | 0.8 | 0.8 | 13
Cc1ccccc1Cn1c(=O)n(CCCC(=O)NCc2ccco2)c(=O)c2sccc21 | 94* | 89* | 3 | 0.1 | 0.1 | -5
FC(F)Oc1ccc(NC(=S)NCc2ccccc2)cc1Cl | -124 | 50* | 18 | 2.2* | 0.5 | -16
Clc1ccc(OCCSc2ncccn2)cc1 | 20 | 29 | -8 | 0.8 | 0.7 | 6
c1ccc(OCCSc2nnnn2-c2ccccc2)cc1 | 36 | 11 | 2 | 0.6 | 0.9 | -3
CCOC(=O)c1sc(NC(=O)c2ccccc2)cc1C | 28 | 24 | 62 | 0.7 | 0.8 | -61
